Most compounds without a hit are left out; they make up all but 5.6% or so of the library.
Cardio protect = protects H9c2 cardiomyocytes from peroxide injury. actives 0.63% (n = 360,000). AID 588492. protection from H2O2 cell death, % at 20 µM. H2O2 injury protection, ATPLite, 2 h;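 active = compounds giving at least 50% protection of heart cells from peroxide-induced death in the single-dose screen, raw or plate-pattern-corrected value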;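 note: 0% = DMSO wells with peroxide and 100% = DMSO wells without peroxide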
ALR inh = blocks human ALR sulfhydryl oxidase activity. actives 3.8% (n = 290,000). purified ALR, DTT oxidation, H2O2 HRP-luminol luminescence. P55789. inhibition, % (no concentration beside the values);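 active = mean replicate inhibition above about 79%, with every replicate also reaching it, limit read from the data; inconclusive = only one of the two criteria met; inactive = mean below limit and not every replicate reaching it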
Target sequence (P55789 whole entry, looked up): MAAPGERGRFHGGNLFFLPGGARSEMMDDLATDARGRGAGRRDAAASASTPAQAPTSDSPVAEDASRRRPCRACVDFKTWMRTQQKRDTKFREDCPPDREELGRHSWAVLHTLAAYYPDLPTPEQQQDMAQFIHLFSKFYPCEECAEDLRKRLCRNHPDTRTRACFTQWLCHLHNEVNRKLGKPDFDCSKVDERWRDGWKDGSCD
PfM18AAP inh = blocks P. falciparum M18 aspartyl aminopeptidase. recombinant PfM18AAP, H-Glu-NHMec fluorogenic cleavage. inhibition, % at 7.35 µM. actives 1.2% (n = 290,000). AID 1822;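 active = inhibition above the campaign mean inhibition over all tested compounds plus 3 SD, cut at about 28% in these data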;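 note: 0% = plate median of test compound wells and 100% = 2 mM ZnCl2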
PHOSPHO1 inh = PHOSPHO1 (human) inhibition | Q8TCT1 | recombinant PHOSPHO1, absorbance phosphatase assay | inhibition, % at 13.3 µM | actives 1.1% (n = 290,000) | AID 1565; in the data active = inhibition above about 60%
Target sequence (Q8TCT1 whole entry, looked up): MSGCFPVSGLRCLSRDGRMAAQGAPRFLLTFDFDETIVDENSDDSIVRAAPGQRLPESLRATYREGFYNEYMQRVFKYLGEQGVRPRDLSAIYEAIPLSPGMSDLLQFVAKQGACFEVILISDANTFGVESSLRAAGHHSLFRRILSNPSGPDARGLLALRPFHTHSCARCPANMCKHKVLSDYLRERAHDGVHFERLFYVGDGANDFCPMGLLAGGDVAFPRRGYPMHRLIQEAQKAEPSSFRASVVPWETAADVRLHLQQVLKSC
PfG6PD inh = PfG6PD (Plasmodium falciparum) enzyme inhibition; PfGluPho enzyme, NADPH resazurin-diaphorase fluorescence; actives 0.78% (n = 350,000); AID 504690; inhibition, % at 20 µM;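 active = inhibition reaching at least a set limit at 20 µM in the primary screen, cut at about 59% in these data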;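 note: 0% = DMSO wells with substrate and 100% = DMSO wells lacking glucose-6-phosphate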
The depositor's hits bear a star; u = inconclusive; x = no result shown.

SMILES | Cardio protect | ALR inh | PfM18AAP inh | PHOSPHO1 inh | PfG6PD inh
S=c1[nH]c(-c2ccccc2)cn1/N=C/c1cccc2ccccc12 | -12.6 | 4.5 | 25.5 | -89.7 | 22.5
C[C@H](OC(=O)N1CCN(C(c2ccccc2)c2ccccc2)CC1)[C@@H]1O[C@@]2(C)CCC[C@H]1O2 | -6.7 | -3.5 | x | x | -2.1
CCN(CC)C(=O)C1=C(C)N(Cc2ccc(OC)cc2)C(=O)C(CC(=O)NC2CC2)C1 (configuration not stated) | -0.2 | x | x | x | -15.6
CC(Nc1nc2ccccc2n2cnnc12)c1ccccc1 (configuration not stated) | -3.3 | -3.7 | 1.5 | 11.9 | 22.7
O=C(O)c1cccc(Nc2nc3ccccc3nc2NS(=O)(=O)c2ccccc2)c1 | 7.5 | 11.1 | x | x | -14.1
CSc1cccc(NC(=O)Nc2nc3c(C)cccc3s2)c1 | -11.3 | 5.2 | 1.6 | -20.3 | -3.8
CCc1cc(C(=O)c2ccc(OC)cc2)c(NC(=O)CC(C)(C)CC(=O)O)s1 | 0.5 | 80.8* | 2.1 | 41.2 | -2.9
CCNc1nc(NCC)n2c(SCC(=O)Nc3ccc(NC(C)=O)cc3)nnc2n1 | 1.6 | 97.5* | x | x | -6.7
Cc1ccc(C2=Nn3c(COc4ccc(Cl)cc4)nnc3SC2CC(=O)O)cc1 (configuration not stated) | -7.3 | 97.5* | -0.7 | 23.0 | -8.5
Cc1noc(C)c1NC(=O)N(C)C[C@@H]1OCc2cn(nn2)CCCC(=O)N([C@H](C)CO)C[C@H]1C | -1.3 | x | x | x | -3.6
Cc1cc(C)nc(NC(=O)CSc2nc3ccccc3o2)n1 | -1.4 | 44.9 | 8.8 | 69.1* | -2.9
CC(=O)C(Sc1ccc2nnc(-c3ccc(F)cc3)n2n1)C(C)=O | -9.2 | 4.4 | -5.8 | 89.3* | 18.0
COc1ccc(NC2CC(=O)N(c3cccc([N+](=O)[O-])c3)C2=O)cc1 (configuration not stated) | 5.4 | 89.0* | 2.8 | -5.3 | 1.1
COc1ccc(/C=N/NC(=O)c2ccoc2C)cc1OC | 2.3 | x | -1.7 | 4.9 | -7.5
Cc1ccc(S(=O)(=O)N2[C@@H](c3ccc(Cl)cc3)C(C(=O)O)=CC[C@H]2c2ccc(Cl)c(Cl)c2)cc1 | -2.7 | 88.5* | x | x | -15.0
Oc1ccc(N2CCN(C(c3ccncc3)c3nnnn3C3CCCC3)CC2)cc1 (configuration not stated) | 6.9 | 99.5* | 37.0* | 14.3 | 41.9
CC(C)(C)C(=O)NC1CCN(CC(=O)Nc2ccc3c(c2)OCO3)CC1 | -3.6 | 0.4 | -6.1 | 35.0 | -16.8
COc1ccc(N/N=C(/C(C)=O)N2CCCc3ccccc32)cc1 | -2.9 | 95.9* | -1.8 | -52.5 | 39.1
CC(C)Cn1c(-c2ccco2)csc1=Nc1cccnc1 | 5.2 | -23.8 | 8.4 | 46.6 | 11.1
CC12CCC(=O)C=C1CCC1C2CCC2(C)C1CCC2(O)C(=O)CO (configuration not stated) | 0.1 | -5.3 | x | x | 0.3
Clc1ccccc1-c1nn2c(Cn3cnc4ccccc43)nnc2s1 | -0.8 | -11.7 | -32.6 | 83.7* | 40.7
Cc1ccccc1-c1nn[nH]n1 | -1.1 | -3.7 | -11.6 | 3.9 | -2.1
C=CCNC(=O)CN1C(=O)CSc2ccc(S(=O)(=O)N3CCOCC3)cc21 | 2.0 | x | x | x | 9.2
O=c1c2ccccc2nnn1COc1cccc(Cl)c1 | -0.7 | -11.7 | 4.1 | -6.7 | -4.3
Nc1ccc2oc3ccc(N)cc3c(=O)c2c1 | 8.2 | 99.2* | 23.7 | 19.3 | 8.3
SMILES | Cardio protect | ALR inh | PfM18AAP inh | PHOSPHO1 inh | PfG6PD inh
CCN(CC)c1ccc(/C=N/N2CCOCC2)c(O)c1 | -1.5 | u | 11.7 | 4.2 | 18.8
Cc1cccc(NS(=O)(=O)c2cccc(C(=O)NCC(c3ccco3)N(C)C)c2)c1 (configuration not stated) | 10.2 | -4.6 | x | x | 19.5
CCNC(=S)NN(c1ccccc1)c1ccccc1 | 33.4 | 98.4* | -14.6 | 0.2 | -2.8
CCCCn1nnnc1SCC(=O)c1cc(Cl)ccc1OC | 1.4 | 32.1 | 4.7 | 9.4 | 5.5
CCNc1ccc(S(=O)(=O)N(C)C)cc1NCC(=O)Nc1ccc(Br)cc1F | -17.4 | x | 8.5 | -26.6 | 12.1
O=C1/C(=C/c2ccco2)SC(=S)N1C1CCS(=O)(=O)C1 (configuration not stated) | 2.1 | -4.8 | 31.5* | -67.2 | 7.3
Cc1cc2[nH]c(=O)c(=O)[nH]c2cc1S(=O)(=O)NCc1ccc(Cl)cc1 | 11.3 | -4.8 | -1.6 | -14.0 | 7.2
CC(Oc1cccc(Cl)c1)C(=O)Nc1ccc(N2CCOCC2)cc1N1CCOCC1 (configuration not stated) | 3.4 | 97.8* | x | x | 33.4
O=C(COc1ccc2c3c(c(=O)oc2c1)CCC3)NCCCN1CCOCC1 | -0.2 | -9.1 | -2.5 | 61.6* | 9.3
COc1ccc(/C=N/NC(=O)c2ccc(C)nc2)cc1O | -1.5 | 97.4* | 4.7 | 29.5 | -3.3
Cc1ccc(COc2ccccc2C(=S)N2CCCC2)cc1 | -2.3 | -5.2 | 28.2* | -126.9 | 25.2
Cc1cc(C(=O)NP(=O)(N2CCOCC2)N2CCOCC2)c(C)n1-c1ccc(Br)cc1 | 3.2 | 0.9 | 8.2 | 0.8 | 4.5
COc1cccc(C(=O)NNC(=O)CCN2CCN(c3ccccc3)CC2)c1 | 2.2 | 85.8* | x | x | 9.2
COc1ccc(Cc2nnc(N/N=C/c3ccc(N(C)C)cc3)[nH]c2=O)cc1OC | 1.0 | 98.8* | 6.6 | 23.1 | 3.9
CC(=O)c1cc(NC(=O)c2cccc(C(F)(F)F)c2)c(=O)oc1/C=C/N(C)C | 3.4 | -1.0 | -6.9 | 52.3 | 9.6
COc1ccc(NC2CCCN(C(=O)c3cccnc3)C2)cc1 (configuration not stated) | 1.9 | 96.8* | 3.1 | 21.8 | 2.3
N#Cc1ccsc1NC(=O)CSc1ncnc2ccccc12 | 5.7 | 98.3* | -0.6 | 1.3 | -20.2
O=C(COc1ccccc1[N+](=O)[O-])Nc1ccc(N2CCN(C(=O)c3cccs3)CC2)cc1 | 65.9* | -3.5 | 1.6 | 54.1 | 7.2
COc1cc(/C=C2/C(=O)NN(c3ccc(F)cc3)C2=O)cc(Cl)c1O | -4.2 | u | 12.8 | 25.7 | 5.1
COCCNC(=O)C1(C)CCCN(Cc2ccc3ccccc3c2Br)C1 (configuration not stated) | -0.1 | x | x | x | x
COc1ccc(C(=O)N/N=C/c2sc(N3CCOCC3)nc2-c2ccccc2)cc1OC | 21.0 | 8.5 | -2.8 | 36.0 | -4.9
Cc1ccc(-c2nc(CS(=O)CC(=O)NCCN3CCCCC3C)c(C)o2)cc1 (configuration not stated) | 6.5 | 98.0* | -3.3 | 36.8 | -9.6
CCCCNC(=O)C(NC(=O)c1ccc(=O)[nH]c1)C(=O)c1ccccc1 (configuration not stated) | 2.5 | x | x | x | x
CCOc1cc(/C=C2/NC(=O)NC2=O)cc(Br)c1OCc1ccc(C(=O)O)cc1 | 1.1 | 1.3 | 9.1 | 85.7* | -13.2
O=S1(=O)c2ccccc2Nc2ccccc21 | 2.9 | -4.1 | -11.8 | x | 14.7
SMILES | Cardio protect | ALR inh | PfM18AAP inh | PHOSPHO1 inh | PfG6PD inh
CSc1nnc(NC(=O)c2cc3ccccc3oc2=O)s1 | 55.3* | -3.8 | -6.0 | -9.3 | 4.4
CC1=C(C)/C(=N\OS(=O)(=O)c2ccc(C)cc2)C=CC1=O | -22.6 | x | 15.2 | 9.7 | 107.6*
CCCCCc1ccnc(CC(=O)c2ccc(OC)cc2)c1 | -9.2 | x | x | x | -6.0
COc1cc(/C=N/Nc2cccc3cccnc23)cc(OC)c1O | -1.5 | 36.3 | 29.8* | -28.5 | 38.4
Cc1cccc(NC(=S)N(CCN(C)C)Cc2cccs2)c1 | -3.7 | x | -5.9 | 2.0 | -9.3
CCOC(=S)SCC(=O)Nc1ncc(C)s1 | -12.0 | 99.4* | 9.4 | 20.3 | 32.5

Bioassay records as filed in PubChem.
